# Sampled rows, rich in hits. Any-hit rate of the full collection: about 18%.
# DT40 TDP1 no CPT = qHTS for Inhibitors of human tyrosyl-DNA phosphodiesterase 1 (TDP1): qHTS in cells in absence of CPT; actives 15% (n = 420,000); DT40 Tdp1-/- hTDP1 cells, no CPT, ATP luminescence, 48 h; Potency, µM (doses to about 46.2 µM), usual class: inhibitors; AID 686978, 2013; note: nearly all actives have a fitted effect of over 55% in size
#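 No-CPT arm: Tdp1-/-;hTDP1 DT40 cells (400/well) plus compounds, incubated ≥48 hr at 37 °C. Readout CellTiter-Glo luminescence.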
# TDP1 cell CPT = DT40-hTDP1 cell growth loss with CPT | actives 12% (n = 420,000) | Potency, µM (top dose mostly 46.2 µM), usual class: inhibitors | chicken DT40 Tdp1-/-;hTDP1 cells + 20 nM CPT, ATP luminescence, 48 h; note: nearly all actives have a fitted effect of over 55% in size
#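 Chicken DT40 Tdp1-/- cells stably complemented with human TDP1 were seeded at 400 cells/well in medium containing 20 nM camptothecin, exposed to pin-transferred compounds, and grown at 37 °C for at least 48 hr. Viability was read as ATP luminescence.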
# CtBP-E1A blk = CtBP/E1A binding inhibition | AlphaScreen GST-E1A/His-CtBP binding, 1536-well; active compounds read low | activity change, % (test concentration not listed) | actives 0.49% (n = 340,000) | AID 651724; in the data active = activity change below about -65%; inconclusive = mostly about -30% to -63%
#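 GST-E1A and His-tagged CtBP (125 nM each as 5X stock) were preincubated with pin-transferred compound for 2 h at 37 °C in the dark, then glutathione donor and nickel acceptor beads were added for 1 h before AlphaScreen reading.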
# Six1-Eya2 blk = Six1/Eya2 interaction inhibition; Q15475+O00167; AlphaScreen GST-Six1/His-Eya2 binding, biochemical; active compounds read low; activity change, % (test concentration not listed); actives 0.56% (n = 360,000); in the data active = activity change below about -65%; inconclusive = mostly about -30% to -63%
#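 Compounds are tested against tagged Six1 and Eya2 proteins bridged by glutathione donor and nickel acceptor beads; after a one-hour incubation at 37 °C without light, AlphaScreen emission is recorded.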
# TDP1 block = inhibitors of human tyrosyl-DNA phosphodiesterase TDP1 | actives 0.28% (n = 350,000) | recombinant TDP1, AlphaScreen DNA substrate cleavage | AID 485290 | Potency, µM (highest dose often 130 µM), hits mostly inhibitors; note: nearly all actives have a fitted effect of over 40% in size
# Target sequence (Q9NUW8 whole entry, looked up): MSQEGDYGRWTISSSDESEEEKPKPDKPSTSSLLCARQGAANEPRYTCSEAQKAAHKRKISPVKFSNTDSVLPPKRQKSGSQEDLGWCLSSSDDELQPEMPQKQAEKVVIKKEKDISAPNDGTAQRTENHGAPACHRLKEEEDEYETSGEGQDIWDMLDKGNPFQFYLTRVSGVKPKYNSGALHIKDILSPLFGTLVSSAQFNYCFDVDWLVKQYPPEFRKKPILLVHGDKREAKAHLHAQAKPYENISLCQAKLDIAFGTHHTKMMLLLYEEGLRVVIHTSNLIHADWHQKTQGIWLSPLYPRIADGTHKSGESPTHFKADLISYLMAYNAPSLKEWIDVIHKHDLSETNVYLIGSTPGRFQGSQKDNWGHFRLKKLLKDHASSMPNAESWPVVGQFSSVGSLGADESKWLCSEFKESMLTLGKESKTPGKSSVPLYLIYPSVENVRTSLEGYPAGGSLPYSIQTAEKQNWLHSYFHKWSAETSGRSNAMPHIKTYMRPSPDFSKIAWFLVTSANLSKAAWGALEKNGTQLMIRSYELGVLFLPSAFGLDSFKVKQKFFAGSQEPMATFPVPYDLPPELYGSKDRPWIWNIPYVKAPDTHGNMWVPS
#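 Signal: AlphaScreen proximity between streptavidin donor and anti-FITC acceptor beads on intact substrate. Reaction: Tdp1 1 nM, substrate 15 nM final, 5 min RT after 15 min compound preincubation.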
# IL1B secr inh = blocks inflammasome-driven IL-1 beta release; THP-1 LPS/ATP IL-1B secretion, AlphaLISA, 16 h; active compounds read low; activity change, % at 57.5 µM; actives 4.7% (n = 360,000); in the data active = activity change below about -50%; inconclusive = mostly about -30% to -49%
#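 THP-1 cells pretreated 1 hr with compounds (up to 57.5 uM final), then stimulated with LPS (250 ng/mL final) plus ATP (1.25 mM final); secreted IL-1B measured by AlphaLISA after 16 hr, decreased signal indicating inhibition.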
# Numbers stand for hits; i = inactive; ? = inconclusive; nt = no result shown; ! = not active in a repeat. Unless noted, calls come from the whole dose curve; as a rule, active = well fitted curve in the direction sought with a large enough effect; inconclusive = small, poorly fitted or top-dose-only effect, or another doubt; inactive = no such curve, though single readings can be large; an effect the other way counts as inactive or inconclusive.
SMILES,DT40 TDP1 no CPT,TDP1 cell CPT,CtBP-E1A blk,Six1-Eya2 blk,TDP1 block,IL1B secr inh
COc1ccccc1CNc1nc(-c2ccoc2)nc2ccccc12,26µM,15µM,nt,nt,nt,nt
Cc1cc(C)nc(/N=C(\N)Nc2ccc(SC(F)F)cc2)n1,12µM,13µM,i,i,i,i
CCOC(=O)C1=C(COC(=O)CCC(=O)c2ccc(C)cc2)NC(=O)NC1C (configuration not stated),i,i,i,i,i,i
FC(F)Oc1ccc(-c2csc(Cc3nnc4n3CCCCC4)n2)cc1,?,?,i,i,i,i
COC(=O)CCSc1cc(NCCOC(C)=O)c([N+](=O)[O-])c2nonc12,17.8µM,11.2µM,i,i,i,-97.3
CCc1ccc(NC(=O)CC2C(=O)N(c3ccc(Cl)cc3)C(=O)N2Cc2cccs2)cc1 (configuration not stated),4.1µM,4.6µM,nt,nt,i,nt
CCCS(=O)(=O)NCCc1sc2nc(-c3ccc(F)cc3)nn2c1C,15µM,21µM,nt,nt,i,nt
CCOC(=O)COn1c(=O)c(-c2ccc(OC)cc2)[n+]([O-])c2ccccc21,i,?,i,i,nt,i
CC1CCCN(C(=S)SCC(=O)c2cc(Br)cc(Br)c2O)C1 (configuration not stated),2.91µM,4.11µM,i,i,i,i
CCOc1ccc(/C=C/C(=O)c2ccc(-c3ccccc3)cc2)cc1,?,?,i,i,i,i
CN(C)CCCN1C(=O)c2cc3ccccc3cc2C1=O,i,i,nt,i,i,i
Cc1nc2cnc(N3CCNCC3)nc2n(-c2ccccc2)c1=O,i,i,nt,nt,nt,nt
O=C(O)c1nn(CC(=O)N2CCCCCC2)c(=O)c2ccccc12,i,i,i,i,i,i
NS(=O)(=O)c1ccc(CCNC(=O)COC(=O)C2CCC2)cc1,i,i,i,i,i,i
CCOC(=O)C1(CCOc2ccccc2)CCN(Cc2ccc(C(=O)OC)cc2)CC1,?,?,i,i,nt,i
Brc1ccc(COc2cccc3cccnc23)cc1,i,i,i,i,nt,i
COc1ccc(C[C@](C)(N)C(=O)O)cc1OC,2.3µM,i,i,i,nt,i
CCOc1ccc(N2C(=O)N(Cc3ccc(C)cc3C)c3ccccc3S2(=O)=O)cc1,16µM,?,nt,nt,i,nt
CCN(C)c1ccc(/C=C/c2ccnc3ccccc23)cc1,11µM,11µM,nt,nt,nt,nt
CC(C)(C)NC(=O)CC(c1ccccc1)c1ccccc1O (configuration not stated),i,i,i,i,i,?
Cc1cc2ccccc2n1CCNC(=O)c1ccccc1,?,?,i,i,i,i
CC(NC(=O)/C(=C\c1ccco1)NC(=O)c1ccco1)C(=O)O (configuration not stated),i,i,i,i,i,i
O=C(C1CC12CCN(Cc1cccc3cccnc13)CC2)N1CCN(Cc2cccs2)CC1 (configuration not stated),?,1.64µM,nt,nt,nt,nt
O=C(Nc1ccccc1-c1cn2c(CN3CCNCC3)csc2n1)c1cnc2ccccc2n1,5.6µM,3.5µM,nt,nt,nt,nt
CCN(CC(=O)Nc1cc(Cl)ccc1C)C(=O)Cc1ccsc1,i,i,nt,i,i,i
SMILES,DT40 TDP1 no CPT,TDP1 cell CPT,CtBP-E1A blk,Six1-Eya2 blk,TDP1 block,IL1B secr inh
Nc1no[n+]([O-])c1-c1ccccc1,i,i,i,i,i,i
COc1ccccc1N(C)S(=O)(=O)c1ccc(C(=O)Nc2nc(C)c(C(C)=O)s2)cc1,?,?,nt,i,i,i
O=C(/C=C/c1ccccc1)c1ccc2ccccc2c1,16.4µM,?,i,i,nt,?
CN1/C(=C\C(=O)c2cccc([N+](=O)[O-])c2)Sc2ccccc21,i,i,i,i,i,i
O=C(Nc1cccc(S(=O)(=O)N2CCCCCC2)c1)C1CCN(C(=O)c2ccc(Cl)cc2)CC1,?,18.4µM,i,i,nt,?
CCn1c2ccccc2c2cc(/C=C3\C=Cc4ccccc43)ccc21,?,i,nt,nt,nt,nt
O=C(O)CNS(=O)(=O)Cc1ccccc1,i,i,i,i,i,i
CCOC(=O)C1(CCc2ccccc2)CCN(Cc2cccc3nccnc23)CC1,16µM,21µM,i,i,i,?
O=C(CSc1cn(CCNC(=O)c2ccccc2F)c2ccccc12)Nc1ccccc1F,?,?,nt,nt,i,nt
CCN(CC(=O)Nc1ccc(NC(C)=O)cc1)C(=O)c1ccc2c(c1)OCCO2,i,i,nt,i,i,i
COC(OC)C(C)NC(=O)NC(=O)c1ccccc1Cl (configuration not stated),i,i,nt,i,i,i
O=C1C(=O)c2ccccc2C(O)=C1C1CCC(c2ccc(Cl)cc2)CC1 (configuration not stated),2.31µM!,?,i,i,i,i
CCOc1ccc(CCNC(=O)CN2C(=O)c3cccnc3Oc3ccc(C)cc32)cc1OCC,?,21µM,i,i,i,i
CC(C)c1ccc(NC(=O)c2ccc(=O)n(Cc3ccccc3)c2)cc1,21µM,16µM,nt,nt,i,nt
CN(Cc1cccc(F)c1)C(=O)C(c1ccccc1)c1ccccc1,i,?,i,i,nt,i
Cc1ccnc(NC(=O)CCCOc2cc(=O)n(C)c3ccccc23)c1,?,?,i,i,i,-75.7!
CCC(=O)c1ccc(CCCCCC(=O)O)s1,i,i,i,i,18µM,i
Cc1cccc(-n2cc(-c3ccccc3)c3c(NC4CCCC4)ncnc32)c1,16µM,?,nt,nt,i,nt
COc1ccc(-n2c(SCC(=O)Nc3cc(C)on3)nc3c(c2=O)SCC3)cc1OC,i,i,i,i,i,i
COCCNC(=O)Cn1nc(-c2ccc(Cl)cc2)c2ccccc2c1=O,i,i,i,i,nt,i
CCCN1CCN(CCCNC(=O)c2cc3c(=O)n(C)c4ccccc4c3n2C)CC1,?,?,i,i,i,i
O=C(Nc1ccc2nc(-c3cccnc3)[nH]c2c1)C1CCCCC1,15µM,?,i,i,i,i
OCC1(CCOc2ccccc2)CCN(Cc2ccncc2)CC1,?,i,nt,i,nt,i
